# Measurements reported in article PMC4336329 (PLoS ONE, 2015).
# Screen size: about 310,000 compounds; about 14,000 (4.5%) showed an effect of 50% or more. Effects have a minus sign here. The sample as a whole holds a higher share of strong results than the screen did.
# Molecular target: human ether-à-go-go-related gene (hERG) potassium channel (human, UniProt Q12809)
# Experiment: primary screen, population patch clamp on CHO cells stably expressing hERG; higher = less effect of the substance
# 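Further: peak tail current of the secondary pulse compared with the same well before compound.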
# human ether-à-go-go-related gene (hERG) potassium channel, sequence (Q12809 whole entry, looked up): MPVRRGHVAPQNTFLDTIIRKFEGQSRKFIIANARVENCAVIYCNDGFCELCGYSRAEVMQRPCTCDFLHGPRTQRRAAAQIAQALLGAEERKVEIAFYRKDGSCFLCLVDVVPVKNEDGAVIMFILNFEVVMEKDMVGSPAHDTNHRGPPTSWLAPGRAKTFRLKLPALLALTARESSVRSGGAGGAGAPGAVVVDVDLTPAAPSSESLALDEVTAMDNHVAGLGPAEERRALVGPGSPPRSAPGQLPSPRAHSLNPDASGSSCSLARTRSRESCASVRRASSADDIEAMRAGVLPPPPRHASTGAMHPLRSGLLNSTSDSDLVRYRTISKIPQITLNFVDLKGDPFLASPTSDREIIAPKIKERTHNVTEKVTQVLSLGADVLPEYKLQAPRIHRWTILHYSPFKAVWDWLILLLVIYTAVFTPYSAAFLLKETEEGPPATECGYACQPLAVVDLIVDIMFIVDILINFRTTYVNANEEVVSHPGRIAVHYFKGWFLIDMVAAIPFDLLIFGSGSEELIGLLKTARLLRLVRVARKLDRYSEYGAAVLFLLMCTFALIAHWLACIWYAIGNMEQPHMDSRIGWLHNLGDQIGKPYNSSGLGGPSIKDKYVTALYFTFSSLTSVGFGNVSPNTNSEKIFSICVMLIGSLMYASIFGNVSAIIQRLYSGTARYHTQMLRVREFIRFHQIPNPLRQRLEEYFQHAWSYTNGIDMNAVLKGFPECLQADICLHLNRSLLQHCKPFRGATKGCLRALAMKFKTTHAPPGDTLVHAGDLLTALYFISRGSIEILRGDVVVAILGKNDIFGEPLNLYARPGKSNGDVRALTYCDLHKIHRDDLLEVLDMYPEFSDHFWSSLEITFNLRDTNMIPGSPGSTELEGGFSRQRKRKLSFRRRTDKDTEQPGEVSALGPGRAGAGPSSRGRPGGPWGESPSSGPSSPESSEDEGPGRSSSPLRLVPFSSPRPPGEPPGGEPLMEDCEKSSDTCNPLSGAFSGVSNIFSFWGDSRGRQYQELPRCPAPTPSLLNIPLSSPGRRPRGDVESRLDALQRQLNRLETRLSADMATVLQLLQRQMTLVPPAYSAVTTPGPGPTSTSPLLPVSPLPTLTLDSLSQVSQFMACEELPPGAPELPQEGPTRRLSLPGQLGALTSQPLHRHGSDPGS
row,SMILES,"hERG current change (%, negative = inhibition) at 10uM"
1,CCC(C)(C)n1nnnc1C(c1ccccc1)N1CCN(Cc2ccccc2)CC1 (stereo not shown),-32%
2,CCCCN(C(=O)Nc1ccc(Cl)cc1)C1CCN(C(C)=O)CC1,-46%
3,CCCN(Cc1nnc(-c2ccccc2Cl)o1)C(=O)c1oc2ccccc2c1C,-13.1%
4,COc1cccc(C(=O)NC2CC3CCCC(C2)N3CC(=O)Nc2ccccc2C(F)(F)F)c1 (stereo not shown),15.8%
5,O=C(CSc1nnc(C2COc3ccccc3O2)o1)N1CCN(c2ccccc2)CC1 (stereo not shown),8.03%
6,CCOC(=O)C(CC(=O)O)NCc1ccco1 (stereo not shown),17.4%
7,Cc1ccc(NS(=O)(=O)c2cccc(C(=O)NCC(c3ccco3)N3CCCC3)c2)cc1 (stereo not shown),-47.4%
8,CCOC(=O)CC(=O)CSc1nc(-c2ccccc2)cc(-c2ccccc2)c1C#N,10.1%
9,CNc1ccc(Cl)cc1C(N)=O,26.1%
10,Cc1ccc(C(=O)Nc2cccnc2N2CCN(C)CC2)cc1,-5.47%
11,Cc1ccccc1CN(c1ccc(C(=O)NCc2ccccn2)cc1)S(C)(=O)=O,-35.4%
12,O=C(Nc1nccs1)C1CCN(S(=O)(=O)c2cccs2)CC1,-24.1%
13,COc1ccc(N2CCN(CCCNC(=O)c3cc4sccc4n3C)CC2)cc1,-70.7%
14,Cc1ccc(-c2nc(N)sc2C)cc1,-16.9%
15,Cc1ccccc1NC(=O)NCC1CCN(Cc2cccc(Cl)c2)CC1,-60%
16,O=C(c1ccc(-c2ccccc2)cc1)N1CCN(c2ncccn2)CC1,-5.92%
17,CC(C(=O)NCc1ccccn1)c1ccc([N+](=O)[O-])cc1 (stereo not shown),-49.5%
18,Cc1cccc(OCC(=O)Nc2cccc(C(=O)NCC(C)C)c2)c1,-17.4%
19,Nc1nc(SCc2ccc(Cl)c(Cl)c2)n[nH]1,10.4%
20,O=C(O)CCn1c(=S)oc2ccccc21,-0.618%
21,CCCN1CCN(c2ccc(S(N)(=O)=O)cc2[N+](=O)[O-])CC1,-31.4%
22,Cc1n[nH]c(=O)n1-c1ccc(C(C)C)cc1,18.4%

row,SMILES,"hERG current change (%, negative = inhibition) at 10uM"
1,CC(=O)Nc1ccc(C(=O)CN2C(=O)NC3(CCOc4ccccc43)C2=O)c(F)c1 (stereo not shown),-20.5%
2,COC(=O)[C@@H]1C[C@@]2(O)[C@H](O)[C@H](O)[C@H](O)C[C@H]2N1Cc1ccc(C(F)(F)F)cc1,13.2%
3,COCCCN1CC(=O)N2C(c3ccccc3)c3[nH]c4ccccc4c3C[C@H]2C1=O (stereo partly shown),-11.3%
4,Cc1cccnc1NC(=O)Nc1ccc(Cl)cc1,9.39%
5,Nc1ccccc1Cl,10.3%
6,COc1ccc(N2CCN(C(=O)c3oc4ccccc4c3NC(=O)CCc3cc(OC)no3)CC2)cc1,-10.4%
7,N/C(=N\OC(=O)COc1ccc2ccccc2c1Br)c1cccnc1,12.9%
8,O=C(Nc1cccc2ccccc12)/C(=C\c1cccc([N+](=O)[O-])c1)NC(=O)c1cccs1,-70.1%
9,Cc1ccc(C(=O)CN(CCC(=O)O)S(=O)(=O)c2ccc([N+](=O)[O-])cc2)cc1,-25.7%
10,COc1ccc(-c2nc3nc(C)cc(=O)n3[nH]2)cc1,17.9%
11,CCCC1=C(C(=O)OCC)C(c2c(C)nn(-c3ccccc3)c2Cl)C(C#N)=C(N)O1 (stereo not shown),-16.1%
12,Cc1ccc(C(=O)N(CCCN(C)C)c2nc3ccc(Cl)cc3s2)cc1C.Cl,-56.4%
13,CCOP(=S)(OCC)C(O)CCCCCn1c(=O)c(F)cn(C2CCCO2)c1=O (stereo not shown),-2.13%
14,O=C(O)C/C(=C\c1ccc(Cl)cc1)c1nc2ccccc2o1,6.78%
15,Cc1cccc(C(=O)NCCC(=O)Nc2ccc(C#N)cc2)c1,-0.169%
16,CC1CCCCC1NC(=O)COC(=O)CCC(=O)c1cccs1 (stereo not shown),17.3%
17,Cc1ccccc1OCC(=O)Nc1cc(S(=O)(=O)N2CCCCC2)ccc1N1CCN(C)CC1,-28.3%
18,CC(=O)NC(Cc1ccc(F)c(F)c1)C(=O)NC1CCN(c2c(Cc3ccccc3)c(C)nc3ncnn23)CC1 (stereo not shown),-58.7%
19,CC(=O)N1N=C(c2cccs2)CC1c1ccc(C)o1 (stereo not shown),7.07%
20,O=C(C[n+]1ccc(C(=O)N/N=C/c2ccc(Cl)cc2Cl)cc1)c1ccccc1.[Br-],-74.8%
21,COc1ccc(C(=O)N/C(=C\c2cccc3ccccc23)C(=O)N2CCN(C)CC2)cc1,-65.6%
22,Cc1ccc(C)c(NC(=O)CN2C(=O)COc3ccc(S(=O)(=O)N4CCCC4)cc32)c1,-0.517%

row,SMILES,"hERG current change (%, negative = inhibition) at 10uM"
1,COc1ccc(OC)c(CCNC(=O)Cn2ccc3cc(S(=O)(=O)N4CCCC4)ccc32)c1,-13.9%
2,Cc1ccc(Sc2ccc(S(=O)(=O)Nc3ccc(CC(=O)O)cc3)cc2)cc1C,3.13%
3,COc1cc(NC(=O)c2cc(C(C)C)on2)c(OC)cc1Cl,3.16%
4,Nc1cc(C(=O)Nc2ccc(Cl)cc2)ccc1N1CC2CC(C1)c1cccc(=O)n1C2 (stereo not shown),-62.1%
5,Cc1nnc(Nc2ccc3c(c2)OCO3)c2ccccc12,-7.51%
6,CCN1CCN(CC(=O)Nc2nc3ccc(C)cc3s2)CC1,-34.5%
7,Cc1cc(C(=O)CSc2ncccn2)c(C)n1-c1cccc(F)c1,-5.48%
8,Cc1ccc(-c2csc3ncnc(N4CCN(C)CC4)c23)cc1C,-18.7%
9,Cc1ccc2oc(=O)c3cc(C(=O)NCCCN4CCCC(C)C4)sc3c2c1 (stereo not shown),-34.9%
10,CCOC(=O)CC(NC(=O)C1c2ccccc2Oc2ccccc21)c1ccc(C)cc1 (stereo not shown),5.66%
11,Cc1nonc1OCCN1CCN(c2ccc([N+](=O)[O-])cc2)CC1,-98.3%
12,CCN(Cc1ccc(OC)c(F)c1)C(=O)c1oc2ccccc2c1COC,-54.6%
13,O=C(NCCc1ccccc1)c1ccccc1F,24.5%
14,CCn1nnnc1SCC(=O)Nc1cccc(NC(C)=O)c1,-1.06%
15,CC(=O)NCCC(=O)Nc1cc(S(=O)(=O)N2CCCCC2)ccc1Oc1ccccc1,-64.9%
16,CN1CCN(C(=O)c2ccc(CS(=O)Cc3ccc(Cl)cc3)o2)CC1 (stereo not shown),13.1%
17,Cc1cc(C)n(CC(=O)N2CCCC(N3CCN(c4ccc(F)cc4)CC3)C2)n1 (stereo not shown),-18.1%
18,Cc1cc(NC(=O)Cn2c(=O)n(CCCCC(=O)NC3CCN(Cc4ccccc4)CC3)c(=O)c3ccccc32)n[nH]1,26.5%
19,COC(=O)c1ccc(/C=N\NC(=O)CC(=O)NCCc2ccccc2)cc1,19.8%
20,COc1ccc(-n2c(-c3ccc(Br)cc3)c[n+]3c2CCCCC3)cc1.[Br-],-80.3%
21,Cc1nc2ncccn2c1-c1csc(Nc2cccc(C(=O)O)c2)n1,5.55%
22,CC(C)Cn1c(N)c(C(=O)CSc2nc3ccccc3c(=O)n2CCCN2CCOCC2)c(=O)n(C)c1=O,-22.2%

row,SMILES,"hERG current change (%, negative = inhibition) at 10uM"
1,COc1ccc(-n2c(-c3ccc(Br)cc3)c[n+]3c2SC(C)C3)cc1.[Br-] (stereo not shown),-72.6%
2,O=C(O)c1cc(-c2ccc(/C=C3\NC(=O)N(c4ccc(Cl)cc4)C3=O)o2)ccc1Cl,7.5%
3,O=C(NCCC1=CCCCC1)c1cc(COc2ccc(F)cc2Cl)on1,10.4%
4,CCOC(=O)C1(CCc2ccccc2)CCN(Cc2ccc(O)cc2)CC1,-83.4%
5,COc1cc2c(C(=O)N3CCN(C)CC3)c(C)n(C)c2cc1Br,-9.17%
6,Cc1cccc(NC(=O)c2ccc([N+](=O)[O-])cc2Cl)n1,-22.8%
7,C=CCNC(=O)/C(=C/c1cccc([N+](=O)[O-])c1)NC(=O)c1ccco1,-27.5%
8,COC(=O)c1ccccc1NC(=O)CN1CCN(C23CC4CC(CC(C4)C2)C3)CC1,-77.5%
9,N=c1oc2ccc(Br)cc2cc1C(=O)NCc1ccc(F)cc1,5.37%
10,CC(C)(C)c1ccc(Cn2c(=N)n(CC(O)c3ccco3)c3ccccc32)cc1.Cl (stereo not shown),-71.9%
11,CSCc1ccc(C(=O)N2CCCC(Nc3ccc(F)cc3)C2)o1 (stereo not shown),-18.7%
12,COc1ccc(S(=O)(=O)Nc2ccccc2C(=O)N2CCOCC2)cc1C,-0.937%
13,NS(=O)(=O)c1cc(C(=O)NC2CCSc3ccccc32)ccc1Cl (stereo not shown),7.27%
14,COC(=O)c1ccc(OC)c(CSc2nnc(-c3ccc(C(C)(C)C)cc3)o2)c1,9.83%
15,COc1ccccc1/C=C/C(=O)OCC(=O)c1cc(C)n(C)c1C,-0.348%
16,O=C(O)c1ccc(-n2nnnc2SCc2ccccc2)cc1,8.05%
17,CN1CCc2c(sc(NC(=O)c3cc(Cl)sc3Cl)c2C(N)=O)C1.Cl,-59.8%
18,Cc1nn(-c2ccccn2)c2c1-c1nc(N)ncc1CC2,5.03%
19,Cc1c(C#N)c(NC(=O)c2ccccc2)n(Cc2ccccc2)c1C,2.21%
